{"source": "the antibiotic and cytotoxicity screens of Wong et al. (2023)", "note": "The whole screen tested about 39,000 compounds, of which about 3,300 (8.5%) were called active. Shown is part of a subset that was picked to be rich in actives.", "data": [{"system": "HepG2", "experiment": "cytotoxicity call (relative viability < 0.9)", "conditions": "10 µM", "values": [{"compound": "CN1C(=O)c2cc(NC(=O)c3ccc(C(F)(F)F)cc3)ccc2OC[C@@H]2O[C@H](CC(=O)NC3Cc4ccccc4C3)CC[C@@H]21", "cytotoxicity call": "inactive"}, {"compound": "COc1ccc(CN(C)C[C@H]2OCCCC[C@@H](C)Oc3ccc(NC(=O)Nc4ccc(OC)cc4)cc3C(=O)N([C@@H](C)CO)C[C@H]2C)cc1", "cytotoxicity call": "active"}, {"compound": "COc1ccc(S(=O)(=O)N(C)C[C@H]2Oc3c(NC(=O)c4cnccn4)cccc3C(=O)N([C@H](C)CO)C[C@H]2C)cc1", "cytotoxicity call": "inactive"}, {"compound": "COc1ccc(NC(=O)Nc2ccc3c(c2)C(=O)N([C@@H](C)CO)C[C@@H](C)[C@@H](CN(C)CC2CCCCC2)OCCCC[C@@H](C)O3)cc1", "cytotoxicity call": "active"}, {"compound": "CC(C)(C)[S@](=O)N1Cc2cc(C(=O)N3CCCCC3)nc(-c3cccc(-c4ccccc4F)c3)c2[C@@H]1CCO", "cytotoxicity call": "inactive"}, {"compound": "COc1ccc(NC(=O)Nc2ccc3c(c2)C(=O)N([C@@H](C)CO)C[C@@H](C)[C@H](CN(C)S(=O)(=O)c2ccc(OC)cc2)OCCCC[C@H](C)O3)cc1", "cytotoxicity call": "inactive"}, {"compound": "C[C@@H]1CN([C@H](C)CO)C(=O)c2cc(NC(=O)Nc3ccc4c(c3)OCO4)ccc2O[C@@H](C)CCCCO[C@@H]1CN(C)Cc1ccc(C(F)(F)F)cc1", "cytotoxicity call": "inactive"}, {"compound": "Cc1ccc(S(=O)(=O)Nc2ccc3c(c2)C(=O)N([C@H](C)CO)C[C@H](C)[C@H](CN(C)CC2CCCCC2)OCCCC[C@H](C)O3)cc1", "cytotoxicity call": "active"}, {"compound": "COc1ccc(NC(=O)Nc2ccc3c(c2)C(=O)N([C@H](C)CO)C[C@@H](C)[C@H](CN(C)Cc2ccc(Cl)c(Cl)c2)O3)cc1", "cytotoxicity call": "inactive"}, {"compound": "C=CCC[C@@H](Cc1ccc(F)cc1)C(=O)OC[C@H]1CCCN1C(=O)[C@@H](CC=C)CC(=O)N(CCO)Cc1ccccc1", "cytotoxicity call": "inactive"}, {"compound": "COc1cc(C)nc(SCC(N)=O)n1", "cytotoxicity call": "inactive"}, {"compound": "COc1ccc(NC(=O)Nc2cccc3c2O[C@H](CN(C)Cc2ccc(-c4ccccc4)cc2)[C@@H](C)CN([C@H](C)CO)C3=O)cc1", "cytotoxicity call": "inactive"}, {"compound": "CCOC(=O)C(=O)N(C)CC(OC)OC", "cytotoxicity call": "inactive"}, {"compound": "C[C@@H]1CCCCO[C@H](CN(C)C(=O)Cc2ccccc2)[C@@H](C)CN([C@H](C)CO)C(=O)c2cc(NC(=O)Nc3ccc4c(c3)OCO4)ccc2O1", "cytotoxicity call": "inactive"}, {"compound": "COCCCNC(=O)[C@@]1(Cc2ccccc2I)c2ccccc2C(=O)N(C2CCCCC2)[C@H]1c1ccc(CO)cc1", "cytotoxicity call": "active"}, {"compound": "Cc1ccc(S(=O)(=O)Nc2cccc3c2O[C@@H](CN(C)Cc2ccc(-c4ccccc4)cc2)[C@H](C)CN([C@H](C)CO)C3=O)cc1", "cytotoxicity call": "inactive"}, {"compound": "COc1ccc(NC(=O)Nc2ccc3c(c2)CC(=O)N([C@H](C)CO)C[C@H](C)[C@H](CN(C)Cc2ccc(-c4ccccc4)cc2)O3)cc1", "cytotoxicity call": "active"}, {"compound": "C[C@H]1CCCCO[C@H](CN(C)C(=O)Nc2ccc(F)cc2)[C@@H](C)CN([C@@H](C)CO)C(=O)c2cc(NS(=O)(=O)c3ccc(Cl)cc3)ccc2O1", "cytotoxicity call": "active"}, {"compound": "CCOC(=O)C(C#N)C1=NCCC1", "note": "(stereo not drawn)", "cytotoxicity call": "inactive"}, {"compound": "C[C@H](CO)N1C[C@H](C)[C@H](CN(C)Cc2ccc(C(=O)Nc3ccccc3N)cc2)Oc2ccc(NS(=O)(=O)c3ccc(Cl)cc3)cc2C1=O", "cytotoxicity call": "inactive"}, {"compound": "C[C@@H]1CN([C@H](C)CO)C(=O)c2c(c3ccccc3n2C)-c2ccccc2CO[C@H]1CN(C)Cc1cccc(O)c1", "cytotoxicity call": "inactive"}, {"compound": "CC(C)NC(=O)Nc1ccc2c(c1)CC(=O)N([C@H](C)CO)C[C@@H](C)[C@H](CN(C)S(=O)(=O)c1ccc(Cl)cc1)O2", "cytotoxicity call": "inactive"}, {"compound": "COc1ccc(NC(=O)Nc2ccc3c(c2)C(=O)N([C@@H](C)CO)C[C@@H](C)[C@@H](CN(C)S(=O)(=O)c2ccc(C)cc2)OCCCC[C@H](C)O3)cc1", "cytotoxicity call": "inactive"}, {"compound": "C[C@@H]1CN([C@@H](C)CO)C(=O)Cc2cc(NS(C)(=O)=O)ccc2O[C@@H]1CN(C)S(=O)(=O)c1cccs1", "cytotoxicity call": "inactive"}, {"compound": "C[C@@H]1CN([C@H](C)CO)C(=O)c2cccc(NC(=O)Nc3ccc(C(F)(F)F)cc3)c2O[C@@H]1CN(C)C(=O)Nc1cccc2ccccc12", "cytotoxicity call": "inactive"}, {"compound": "Cc1noc(C)c1NC(=O)Nc1cccc2c1O[C@H](CN(C)S(C)(=O)=O)[C@H](C)CN([C@@H](C)CO)C2=O", "cytotoxicity call": "inactive"}, {"compound": "CCN(CC)C(C)CN1c2ccccc2Sc2ccccc21.Cl", "note": "(stereo not drawn)", "cytotoxicity call": "active"}, {"compound": "Cc1noc(C)c1S(=O)(=O)N(C)C[C@@H]1OCc2cnnn2CCCC(=O)N([C@@H](C)CO)C[C@H]1C", "cytotoxicity call": "inactive"}, {"compound": "N#CCC(=O)Nc1ccncc1", "cytotoxicity call": "inactive"}, {"compound": "CCCNC(=O)Nc1ccc2c(c1)OC[C@@H](C)N(C(=O)C1CCOCC1)C[C@H](C)[C@@H](OC)CN(C)C2=O", "cytotoxicity call": "inactive"}, {"compound": "C[C@@H]1CCCCO[C@H](CN(C)Cc2ccc(C(=O)O)cc2)[C@@H](C)CN([C@@H](C)CO)C(=O)c2cc(NC(=O)Cc3ccccc3)ccc2O1", "cytotoxicity call": "inactive"}, {"compound": "C[C@@H]1CN([C@H](C)CO)S(=O)(=O)c2ccc(C3=CCCCC3)cc2O[C@@H]1CN(C)C(=O)C1CCOCC1", "cytotoxicity call": "inactive"}, {"compound": "C[C@H](CO)N1C[C@H](C)[C@H](CN(C)S(C)(=O)=O)Oc2c(NC(=O)Nc3ccccc3)cccc2C1=O", "cytotoxicity call": "inactive"}, {"compound": "C[C@H](CO)N1C[C@H](C)[C@H](CN(C)Cc2ccc(C(F)(F)F)cc2)OCCCC[C@H](C)Oc2ccc(NS(=O)(=O)c3cccs3)cc2C1=O", "cytotoxicity call": "active"}, {"compound": "C[C@@H]1CN([C@H](C)CO)C(=O)Cc2cc(NC(=O)Cn3cnnn3)ccc2O[C@H]1CN(C)C(=O)NC1CCCCC1", "cytotoxicity call": "inactive"}, {"compound": "COc1ccccc1C#Cc1ccc2c(c1)O[C@H](CN(C)Cc1cccnc1)[C@H](C)CN([C@@H](C)CO)S2(=O)=O", "cytotoxicity call": "inactive"}, {"compound": "CN(C)C(=O)c1ccc(-c2cccc(-c3nc(C(=O)NC4CCC4)cc4c3[C@@H](CCO)N([S@](=O)C(C)(C)C)C4)c2)cc1", "cytotoxicity call": "inactive"}, {"compound": "COc1ccc(S(=O)(=O)N(C)C[C@H]2Oc3ccc(N(C)C)cc3C(=O)N([C@@H](C)CO)C[C@H]2C)cc1", "cytotoxicity call": "inactive"}, {"compound": "C[C@@H]1CN([C@H](C)CO)C(=O)c2cccc(NS(=O)(=O)c3ccc(Cl)cc3)c2O[C@@H]1CN(C)Cc1ccc(C(F)(F)F)cc1", "cytotoxicity call": "inactive"}, {"compound": "Cc1noc(C)c1NC(=O)Nc1ccc2c(c1)C(=O)N([C@H](C)CO)C[C@@H](C)[C@H](CN(C)Cc1ccc(Cl)c(Cl)c1)OCCCC[C@@H](C)O2", "cytotoxicity call": "inactive"}, {"compound": "C[C@@H]1CN([C@H](C)CO)C(=O)c2cc(NS(=O)(=O)c3ccc(F)cc3)ccc2O[C@@H](C)CCCCO[C@H]1CN(C)Cc1ccc(Cl)c(Cl)c1", "cytotoxicity call": "inactive"}, {"compound": "O=C(Nc1cc(Cl)cc(Cl)c1O)c1c(O)c(Cl)cc(Cl)c1Cl", "cytotoxicity call": "inactive"}, {"compound": "C[C@H](CO)N1C[C@H](C)[C@@H](CN(C)C(=O)Nc2ccc(C(F)(F)F)cc2)Oc2ccc(NS(=O)(=O)c3ccc(Cl)cc3)cc2C1=O", "cytotoxicity call": "inactive"}, {"compound": "C[C@H](CO)N1C[C@H](C)[C@@H](CN(C)S(=O)(=O)c2ccc(Cl)cc2)OCc2ccccc2-c2c(n(C)c3ccccc23)C1=O", "cytotoxicity call": "inactive"}, {"compound": "COc1ccc(S(=O)(=O)N(C)C[C@@H]2Oc3ccc(NS(=O)(=O)c4c(C)noc4C)cc3C(=O)N([C@H](C)CO)C[C@@H]2C)cc1", "cytotoxicity call": "active"}, {"compound": "COc1ccc(S(=O)(=O)Nc2ccc3c(c2)CC(=O)N([C@@H](C)CO)C[C@H](C)[C@@H](CN(C)C(=O)NC(C)C)O3)cc1", "cytotoxicity call": "inactive"}, {"compound": "COCC(=O)N(C)C[C@@H]1Oc2cc(C#Cc3cccnc3)ccc2S(=O)(=O)N([C@H](C)CO)C[C@@H]1C", "cytotoxicity call": "inactive"}, {"compound": "O=C(NCC1(c2nc(-c3ccccc3)cs2)CCOCC1)c1cccc(-c2noc(C(F)(F)F)n2)c1", "cytotoxicity call": "inactive"}, {"compound": "CC[C@@](N)(C(=O)O)c1ccccc1", "cytotoxicity call": "inactive"}, {"compound": "CCCN(C)C[C@H]1OCCCC[C@H](C)Oc2ccc(NS(C)(=O)=O)cc2C(=O)N([C@H](C)CO)C[C@H]1C", "cytotoxicity call": "inactive"}, {"compound": "COc1ccc(CN(C)C[C@@H]2Oc3ccc(NC(=O)CCCN(C)C)cc3C(=O)N([C@H](C)CO)C[C@H]2C)cc1", "cytotoxicity call": "inactive"}, {"compound": "Cc1[nH]c(=O)[nH]c(=O)c1S(=O)(=O)N1CCC(C(=O)NCCC(C)C)CC1", "cytotoxicity call": "inactive"}, {"compound": "Cc1noc(C)c1S(=O)(=O)Nc1cccc2c1O[C@H](CN(C)S(C)(=O)=O)[C@H](C)CN([C@@H](C)CO)C2=O", "cytotoxicity call": "inactive"}, {"compound": "C[C@H](CO)N1C[C@H](C)[C@H](CN(C)S(C)(=O)=O)Oc2ccc(NC(=O)Nc3ccc(C(F)(F)F)cc3)cc2CC1=O", "cytotoxicity call": "inactive"}, {"compound": "C[C@H]1CN([C@@H](C)CO)S(=O)(=O)c2ccc(C#Cc3ccccc3)cc2O[C@@H]1CN(C)C(=O)CN(C)C", "cytotoxicity call": "inactive"}, {"compound": "COc1ccc(S(=O)(=O)N(C)C[C@H]2OCCCC[C@@H](C)Oc3ccc(NC(=O)CCCCCC(=O)Nc4ccccc4N)cc3C(=O)N([C@H](C)CO)C[C@H]2C)cc1", "cytotoxicity call": "inactive"}, {"compound": "C[C@H]1CN([C@@H](C)CO)S(=O)(=O)c2ccc(C#Cc3ccncc3)cc2O[C@H]1CN(C)C(=O)C1CCOCC1", "cytotoxicity call": "active"}, {"compound": "COC(=O)C[C@H]1O[C@]2(C(=O)N(Cc3ccccc3)c3ccc(I)cc32)[C@@H](C)[C@@H]1[Si](C)(C)c1ccc(OC)cc1", "cytotoxicity call": "inactive"}]}]}
